Each structure is given as a SMILES string. Records with an inconclusive call do not appear. Active and inactive are the calls of the source. The call rests on the fitted dose curve; in most records, active means well fitted curve in the direction sought with a large enough effect; inconclusive means small, poorly fitted or top-dose-only effect, or another doubt; inactive means no such curve, though single readings can be large; an effect the other way counts as inactive or inconclusive.

The nature of assay [1]: qHTS of pediatric cancer cell lines to identify multiple opportunities for drug repurposing: Primary screen for control Hh wild type fibroblast cells (AID 1347106).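 Further: series mostly up to about 46 µM; a drop in luminescence marks cytotoxicity and a rise apparent proliferation; nearly all actives have a fitted effect of over 55% in size.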 The gist of the method: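 Viability after 48 h compound treatment at 37C, 500-1,000 cells/well, read as ATP luminescence with CellTiter-Glo. Primary screens used 11-point (MIPE, 0.78 nM-46 µM) or 8-point (NPC, 0.59 nM-46 µM) final concentrations; follow-up screens used 11-point dilutions.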
(In general: qHTS replaces the single test concentration by a dilution series.)

A short description of assay [2]: qHTS of pediatric cancer cell lines to identify multiple opportunities for drug repurposing: Primary screen for Rh30 cells (AID 1347107). Further: series mostly up to about 46 µM; nearly all actives have a fitted effect of over 75% in size. The gist of the method:
(§1)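 Cells (500-1,000/well) rested 5 h, then received compounds for 48 h; metabolically active cells were measured by CellTiter-Glo luminescence. Final concentrations spanned up to 46 µM (MIPE, 11-point) or 0.59 nM-46 µM (NPC, 8-point) in primary screens, 11-point in follow-ups.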

A short description of assay [3]: qHTS of pediatric cancer cell lines to identify multiple opportunities for drug repurposing: Primary screen for Rh41 cells (AID 1347108).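 Further: series mostly up to about 46 µM; luminescence drop marks cytotoxic hits; nearly all actives have a fitted effect of over 70% in size.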 In short, it runs like this:
(§2)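 Quantitative HTS format: each compound titrated (MIPE 11 points from 0.78 nM, NPC 8 points from 0.59 nM) onto cells plated 5 hours earlier. After 48 h at 37 degrees C, CellTiter-Glo luminescence was recorded.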

Assay [4] in a line: qHTS of pediatric cancer cell lines to identify multiple opportunities for drug repurposing: Primary screen for MG 63 (6-TG R) cells (AID 1347105). Further: nearly all actives have a fitted effect of over 50% in size. Further: potency means the concentration at half of the fitted maximal effect. The gist of the method:
as §2

Assay [5] is described as follows: qHTS of pediatric cancer cell lines to identify multiple opportunities for drug repurposing: Confirmatory screen for NB1643 cells (AID 1347109). Further: nearly all actives have a fitted effect of over 45% in size. In short, it runs like this: as §1
Assay [6] in a line: qHTS of pediatric cancer cell lines to identify multiple opportunities for drug repurposing: Confirmatory screen for A673 cells (AID 1347110).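 Further: cells exposed to compound for 48 h before the viability read; nearly all actives have a fitted effect of over 65% in size.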 In short, it runs like this: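 A673 cells seeded at 500-1,000 cells/well, rested 5 h, then dosed; primary MIPE 11-point (0.78 nM to 46 µM), NPC (0.59 nM to 46 µM); confirmatory 11-point. CellTiter-Glo luminescence after 48 h.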
Assay [7] can be described thus: qHTS of pediatric cancer cell lines to identify multiple opportunities for drug repurposing: Confirmatory screen for LAN-5 cells (AID 1347113). Further: nearly all actives have a fitted effect of over 65% in size. In short, it runs like this: as §1
Assay [8] is described as follows: qHTS of pediatric cancer cell lines to identify multiple opportunities for drug repurposing: Confirmatory screen for RD cells (AID 1347124).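 Further: cells exposed to compound for 48 h before viability readout; nearly all actives have a fitted effect of over 65% in size.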 The gist of the method: as §1
Assay [9] can be described thus: qHTS of pediatric cancer cell lines to identify multiple opportunities for drug repurposing: Confirmatory screen for Saos-2 cells (AID 1347127). Further: nearly all actives have a fitted effect of over 60% in size. The gist of the method: as §1
Assay [10] can be described thus: qHTS of pediatric cancer cell lines to identify multiple opportunities for drug repurposing: Confirmatory screen for OHS-50 cells (AID 1347128).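 Further: compound exposure lasted 48 h at 37 degrees C; nearly all actives have a fitted effect of over 55% in size.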 In short, it runs like this: as §1

Consider `CCCN(CCC)C(=O)C(CCC(=O)OCCCN1CCN(CCOC(=O)Cc2c(C)n(C(=O)c3ccc(Cl)cc3)c3ccc(OC)cc23)CC1)NC(=O)c1ccccc1` (stereo not given), for which the Potency result in [1], in assay [2] and in assay [3] was “inactive” in each case.
Consider `CCCCCCn1c(=O)c2c(ncn2C)n(C)c1=O`, for which the Potency result in [1], in [2] and in assay [3] was “inactive” each time.
`CC(NC(CCc1ccccc1)C(=O)O)C(=O)N1C(=O)N(C)CC1C(=O)O` (stereo not given): the Potency entry in [1] and in [2] was “inactive” throughout.
On to `CC(C)(C)C1CCC(CC2=C(O)c3ccccc3C(=O)C2=O)CC1` (stereo not given), for which, in assay [1], the Potency result was “inactive”.
Take `CC(=O)Oc1ccc(C2(c3ccc(OC(C)=O)cc3)Oc3ccccc3NC2=O)cc1`: the Potency in assay [4] is 4.22 µM (active). Further, in [2], the Potency result is “inactive”.
Take `Nc1c(NC/C=C\COc2cc(CN3CCCCC3)ccn2)c(=O)c1=O`: the Potency entry in [1], in assay [2] and in assay [3] was “inactive” in each case.
Turning to `O=C(O)c1cn(C2CC2)c2cc(Cl)c(F)cc2c1=O`, the Potency result in assay [4], in assay [2] and in assay [3] was “inactive” each time.
Turning to `CC[C@@H]([C@H](C)O)n1ncn(-c2ccc(N3CCN(c4ccc(OC[C@@H]5CO[C@@](Cn6cncn6)(c6ccc(F)cc6F)C5)cc4)CC3)cc2)c1=O`, the Potency result in assay [1] and in assay [2] was “inactive” throughout.
In the case of `C=CC[N+]1([C@H]2C[C@H]3[C@@H]4CC[C@H]5C[C@H](OC(C)=O)[C@@H](N6CCCCC6)C[C@]5(C)[C@H]4CC[C@]3(C)[C@H]2OC(=O)CC)CCCCC1`, the Potency result in [4], in assay [2] and in assay [3] was “inactive” throughout.
As to `Cc1c(C)c2c(c(C)c1OC(=O)CCC(=O)OCCO)CC[C@@](C)(CCC[C@H](C)CCC[C@H](C)CCCC(C)C)O2`, the Potency entry in [2] and in assay [3] was “inactive” throughout.
Consider `CCCCCOc1ccccc1/C(=C\SC)n1ccnc1`, for which the Potency entry in [4] and in [2] was “inactive” throughout.
Regarding `CCCC(=O)O[C@]1(C(=O)CCl)[C@@H](C)C[C@H]2[C@@H]3CCC4=CC(=O)C=C[C@]4(C)[C@@]3(F)C(=O)C[C@@]21C`, the Potency entry in assay [4], in assay [1], in assay [2], in assay [5], in [6] and in assay [7] was “inactive” in each case. Also, the Potency entry in assay [8], in assay [9] and in assay [10] was “inactive” throughout.

The record behind these values is PubChem BioAssay (NCATS).
